Experimental findings from PubChem BioAssay (EPA / NIEHS) are described below.

Active and inactive are the calls of the source. The calls were made as follows: active = hit-call score of the fitted dose curve at least 0.9, where 1 is the maximum; inactive = score below 0.9.

Common to all, as to settings: mRNA level, 48 h; actives raise or lower the signal
Read-out in experiment [1]: ABC Transporter (ABCC3), ABCC3 (gene 8714)
Put plainly: LTEA_HepaRG_ABCC3: Life Technologies and Expression Analysis (LTEA) Assay for ABC Transporter (ABCC3) using HepaRG (AID 2283462). Put shortly: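 HepaRG cells in serum-free induction medium were exposed for 48 h in duplicate to 8-point half-log concentrations topping at 100 uM in 0.5% DMSO. ABCC3 mRNA was measured by qRT-PCR normalized to ACTB, GAPDH and POLR2A, with bidirectional fitting versus DMSO.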

Read-out in experiment [2]: ABC Transporter (ABCB11), ABCB11 (gene 8647)
Put plainly: LTEA_HepaRG_ABCB11: Life Technologies and Expression Analysis (LTEA) Assay for ABC Transporter (ABCB11) using HepaRG (AID 2283463). Put shortly: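 ABCB11 transcript levels are read by Fluidigm TaqMan qRT-PCR after 48 h chemical treatment of human HepaRG cells. Concentrations span 100 uM downward in half-log steps with 0.5% DMSO; gain or loss is fitted against DMSO controls.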

Read-out in experiment [3]: Broad substrate specificity ATP-binding cassette transporter ABCG2 (Homo sapiens) (UniProt Q9UNQ0)
Put plainly: LTEA_HepaRG_ABCG2: Life Technologies and Expression Analysis (LTEA) Assay for ABC Transporter (ABCG2) using HepaRG (AID 2283465). In short, it runs like this: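 Read-out is ABCG2 mRNA induction or loss quantified by qRT-PCR after 48 h chemical treatment of human HepaRG cells, normalized to three housekeeping genes. Concentrations reached 100 uM top in half-log steps; fitting was bidirectional against 0.5% DMSO.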

Read-out in experiment [4]: ATP-citrate lyase (ACLY), ACLY (gene 47)
Put plainly: LTEA_HepaRG_ACLY: Life Technologies and Expression Analysis (LTEA) Assay for ATP-citrate lyase (ACLY) using HepaRG (AID 2283466). In short, it runs like this: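 HepaRG, 48 h exposure, 8-pt half-log dilutions (top 100 uM), 0.5% DMSO. Readout: ACLY mRNA, TaqMan qRT-PCR, housekeeping-normalized (ACTB/GAPDH/POLR2A). Bidirectional curve fit vs DMSO.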

Read-out in experiment [5]: Peroxisomal acyl-coenzyme A oxidase 1 (ACOX1) gene, ACOX1 (gene 51)
Put plainly: LTEA_HepaRG_ACOX1: Life Technologies and Expression Analysis (LTEA) Assay for Peroxisomal acyl-coenzyme A oxidase 1 (ACOX1) gene using HepaRG (AID 2283467). Put shortly:
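Measured by qRT-PCR against three housekeeping genes: ACOX1 transcript change in human HepaRG cells after 48 h dosing. Concentrations ran up to 100 uM in half-log steps. Curves were fitted bidirectionally relative to 0.5% DMSO.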

Read-out in experiment [6]: Alkaline Phosphatase, Placental (ALPP) gene, ALPP (gene 250)
Put plainly: LTEA_HepaRG_ALPP: Life Technologies and Expression Analysis (LTEA) Assay for Alkaline Phosphatase, Placental (ALPP) gene using HepaRG (AID 2283468). In short, it runs like this: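 Differentiated human HepaRG cells were plated and cultured 48 h, then exposed in duplicate for 48 h in serum-free induction medium to eight half-log concentrations from 100 uM in 0.5% DMSO. ALPP mRNA was measured by TaqMan qRT-PCR, normalized to ACTB, GAPDH, POLR2A.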

Read-out in experiment [7]: Bcl-2 (BAX) gene, BAX (gene 581)
Put plainly: LTEA_HepaRG_BAX: Life Technologies and Expression Analysis (LTEA) Assay for Bcl-2 (BAX) gene using HepaRG (AID 2283470). Put shortly:
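Concentration-response endpoint fitted in both directions relative to 0.5% DMSO vehicle. Human HepaRG cultures receive test chemicals for 48 h at up to 100 uM; BAX mRNA is quantified by qRT-PCR against housekeeping genes.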

Read-out in experiment [8]: adenosine kinase (ADK) gene, ADK (gene 132)
Put plainly: LTEA_HepaRG_ADK: Life Technologies and Expression Analysis (LTEA) Assay for adenosine kinase (ADK) gene using HepaRG (AID 2283471). Put shortly: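 Read-out is ADK transcript level measured by qRT-PCR and normalised to three housekeeping genes. Cells are human HepaRG, dosed for 48 h at up to 100 uM in 0.5% DMSO. Gain or loss of signal is fitted against DMSO controls.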

Read-out in experiment [9]: Alpha-fetoprotein (AFP) gene, AFP (gene 174)
Put plainly: LTEA_HepaRG_AFP: Life Technologies and Expression Analysis (LTEA) Assay for Alpha-fetoprotein (AFP) gene using HepaRG (AID 2283472). In short, it runs like this: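 After a 48 h plating period, cells are moved to serum-free induction medium and dosed in duplicate (100 uM maximum, half-log dilutions, 0.5% DMSO) for another 48 h. Total RNA goes to TaqMan qRT-PCR; AFP signal is housekeeping-normalized.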

Read-out in the next experiment: BCL2L11 (gene 10018)
Put plainly: LTEA_HepaRG_BCL2L11: Life Technologies and Expression Analysis (LTEA) Assay for Bcl-2 (BCL2L11) gene using HepaRG (AID 2283473). In short, it runs like this: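 Differentiated human HepaRG cells in serum-free induction medium were exposed in duplicate for 48 h to eight concentrations (top 100 uM, half-log steps, 0.5% DMSO). BCL2L11 mRNA was quantified by TaqMan qRT-PCR, normalized to ACTB/GAPDH/POLR2A, bidirectional fit versus DMSO.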

Read-out in experiment [10]: Apolipoprotein A-V (APOA5) gene, APOA5 (gene 116519)
Put plainly: LTEA_HepaRG_APOA5: Life Technologies and Expression Analysis (LTEA) Assay for Apolipoprotein A-V (APOA5) gene using HepaRG (AID 2283474). In short, it runs like this: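 Differentiated human HepaRG cells were exposed in duplicate for 48 h to eight half-log concentrations from 100 uM in 0.5% DMSO. APOA5 mRNA was quantified by TaqMan qRT-PCR, normalized to ACTB, GAPDH and POLR2A, and fitted bidirectionally against DMSO.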

Read-out in experiment [11]: Apoptosis regulator Bcl-2 (Homo sapiens) (UniProt P10415)
Put plainly: LTEA_HepaRG_BCL2: Life Technologies and Expression Analysis (LTEA) Assay for Bcl-2 gene using HepaRG (AID 2283475). Put shortly: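 Expression change of BCL2 mRNA in HepaRG after 48 h dosing, quantified by TaqMan qRT-PCR against three endogenous controls. Concentration-response used eight points up to 100 uM, vehicle 0.5% DMSO.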

Read-out in experiment [12]: Bcl-2 (BID) gene, BID (gene 637)
Put plainly: LTEA_HepaRG_BID: Life Technologies and Expression Analysis (LTEA) Assay for Bcl-2 (BID) gene using HepaRG (AID 2283476). Put shortly:
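Gain or loss of BID expression is fitted relative to 0.5% DMSO vehicle. Human HepaRG liver cells received a 48 h chemical exposure over an eight-point concentration range.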

Read-out in another experiment: Caspase-3 (Homo sapiens) (UniProt P42574)
Put plainly: LTEA_HepaRG_CASP3: Life Technologies and Expression Analysis (LTEA) Assay for cysteine-aspartic acid protease (CASP3) using HepaRG (AID 2283477). Put shortly:
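Differentiated human HepaRG cells in serum-free induction medium were exposed 48 h to 8-point half-log concentrations from 100 uM (0.5% DMSO vehicle). CASP3 mRNA was measured by qRT-PCR, normalised to ACTB, GAPDH and POLR2A, with bidirectional fitting against DMSO.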

Read-out in experiment [13]: Cytochrome P450 (CYP24A1), CYP24A1 (gene 1591)
Put plainly: LTEA_HepaRG_CYP24A1: Life Technologies and Expression Analysis (LTEA) Assay for Cytochrome P450 (CYP24A1) using HepaRG (AID 2283478). In short, it runs like this: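 Differentiated HepaRG cells, pre-cultured 48 h, were exposed in duplicate for 48 h in serum-free induction medium to 8 half-log concentrations (top 100 uM, 0.5% DMSO). CYP24A1 mRNA was quantified by TaqMan qRT-PCR, normalized to ACTB/GAPDH/POLR2A, fitted bidirectionally versus DMSO.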

Read-out in experiment [14]: Cytochrome P450 (CYP1A2), CYP1A2 (gene 1544)
Put plainly: LTEA_HepaRG_CYP1A2: Life Technologies and Expression Analysis (LTEA) Assay for Cytochrome P450 (CYP1A2) using HepaRG (AID 2283479). Put shortly:
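Differentiated human HepaRG cells in serum-free induction medium were exposed in duplicate for 48 h to 8-point half-log concentrations up to 100 uM in 0.5% DMSO. CYP1A2 mRNA measured by qRT-PCR, normalized to ACTB, GAPDH, POLR2A; bidirectional fit vs DMSO.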

Read-out in experiment [15]: cysteine-aspartic acid protease (CASP8), CASP8 (gene 841)
Put plainly: LTEA_HepaRG_CASP8: Life Technologies and Expression Analysis (LTEA) Assay for cysteine-aspartic acid protease (CASP8) using HepaRG (AID 2283480). In short, it runs like this: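 HepaRG, 48 h exposure, duplicate wells; 8 conc, half-log from 100 uM, 0.5% DMSO. Serum-free induction medium. CASP8 mRNA by TaqMan qRT-PCR, norm. ACTB/GAPDH/POLR2A; gain/loss fitted vs DMSO.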

Read-out in experiment [16]: ABC Transporter (ABCC2), ABCC2 (gene 1244)
Put plainly: LTEA_HepaRG_ABCC2: Life Technologies and Expression Analysis (LTEA) Assay for ABC Transporter (ABCC2) using HepaRG (AID 2283464). In short, it runs like this: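 HepaRG cells were plated 48 h, switched to serum-free induction medium, then exposed in duplicate for 48 h to 8 concentrations (top 100 uM, half-log steps, 0.5% DMSO). ABCC2 mRNA was measured by qRT-PCR normalized to ACTB/GAPDH/POLR2A; bidirectional fitting versus DMSO.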

Read-out in experiment [17]: Bcl-2 (BAD) gene, BAD (gene 572)
Put plainly: LTEA_HepaRG_BAD: Life Technologies and Expression Analysis (LTEA) Assay for Bcl-2 (BAD) gene using HepaRG (AID 2283469). In short, it runs like this: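 BAD transcript change, measured by qRT-PCR against three housekeeping genes and fitted in both directions relative to 0.5% DMSO, after 48 h chemical treatment of human HepaRG liver cells at concentrations up to 100 uM.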

Usually AC50 stands for the concentration at which the activity in the assay is half-maximal.

Apoptosis regulator Bcl-2 (Homo sapiens), sequence (P10415 whole entry, looked up): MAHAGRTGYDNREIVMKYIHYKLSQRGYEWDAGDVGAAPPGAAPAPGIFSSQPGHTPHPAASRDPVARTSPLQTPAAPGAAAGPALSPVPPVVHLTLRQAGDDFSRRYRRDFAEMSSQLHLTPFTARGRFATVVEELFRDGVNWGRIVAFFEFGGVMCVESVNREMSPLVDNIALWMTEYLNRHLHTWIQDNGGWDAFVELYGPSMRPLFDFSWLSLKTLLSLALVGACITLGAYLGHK
Caspase-3 (Homo sapiens), sequence (P42574 whole entry, looked up): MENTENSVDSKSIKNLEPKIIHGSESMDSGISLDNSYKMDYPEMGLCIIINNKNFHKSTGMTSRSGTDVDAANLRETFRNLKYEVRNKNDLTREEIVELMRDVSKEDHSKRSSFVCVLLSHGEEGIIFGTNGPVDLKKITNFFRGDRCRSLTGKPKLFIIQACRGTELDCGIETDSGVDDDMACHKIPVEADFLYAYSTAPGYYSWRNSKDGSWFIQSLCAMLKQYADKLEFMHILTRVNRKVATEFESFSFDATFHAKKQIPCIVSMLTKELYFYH
Broad substrate specificity ATP-binding cassette transporter ABCG2 (Homo sapiens), sequence (Q9UNQ0 whole entry, looked up): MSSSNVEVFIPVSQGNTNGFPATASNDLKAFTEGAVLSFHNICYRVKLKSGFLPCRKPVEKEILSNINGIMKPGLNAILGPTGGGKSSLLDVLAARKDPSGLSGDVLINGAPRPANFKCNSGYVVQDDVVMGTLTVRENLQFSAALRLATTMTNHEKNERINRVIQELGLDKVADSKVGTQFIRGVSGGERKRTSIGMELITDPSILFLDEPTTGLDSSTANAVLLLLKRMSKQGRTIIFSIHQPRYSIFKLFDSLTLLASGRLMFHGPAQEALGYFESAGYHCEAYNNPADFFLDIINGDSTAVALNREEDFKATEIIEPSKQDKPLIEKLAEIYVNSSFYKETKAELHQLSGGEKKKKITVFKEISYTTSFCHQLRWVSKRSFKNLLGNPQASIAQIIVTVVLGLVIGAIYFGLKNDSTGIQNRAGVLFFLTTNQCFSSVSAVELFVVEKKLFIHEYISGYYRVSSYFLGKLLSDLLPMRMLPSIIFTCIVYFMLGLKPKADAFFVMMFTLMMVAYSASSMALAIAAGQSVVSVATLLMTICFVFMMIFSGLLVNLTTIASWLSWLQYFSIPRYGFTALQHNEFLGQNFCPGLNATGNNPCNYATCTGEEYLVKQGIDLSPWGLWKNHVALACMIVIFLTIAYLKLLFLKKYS

Turning to `Cc1nccn1-c1ccc(Sc2cccc(C3(C(N)=O)CCOCC3)c2)cc1`, the half-maximal activity concentration (AC50) was 3.65 µM (active) in experiment [1]; 9.74 µM (active) in experiment [2]; 31.2 µM (active) in [3]; 12.2 µM (active) in experiment [5]; 5.09 µM (active) in experiment [6]; 13.1 µM (active) in [8]. Also, the AC50 was 13.4 µM (active) in experiment [9]; 3.37 µM (active) with BCL2L11 (gene 10018); 11.3 µM (active) in [10]; 7.26 µM (active) in experiment [11]; 2.48 µM (active) in the experiment with Caspase-3 (Homo sapiens); 18.6 µM (active) in experiment [14]. Also, the AC50 in [15] is 28.1 µM (active). Also, the result in [4], in experiment [7], in experiment [12] and in experiment [13] was inactive.
Take `OC[C@H]1O[C@@](CO)(O[C@H]2O[C@H](CO)[C@@H](O)[C@H](O)[C@H]2O)[C@@H](O)[C@@H]1O`: the compound was called inactive in [1], in [2], in [3], in experiment [4], in experiment [5] and in [6]. Further, the compound was classed as inactive (in [7]; in experiment [9]; in the experiment with BCL2L11 (gene 10018); in [10]; in experiment [11]; in [12]). Also, the outcome (with Caspase-3 (Homo sapiens); in experiment [13]; in [14]; in [15]) was inactive.
With `OCCNCCO`, the compound was called inactive in [1], in experiment [16], in experiment [3], in [4], in experiment [5] and in experiment [7]. The compound was called inactive (with BCL2L11 (gene 10018); in experiment [11]; in experiment [12]; with Caspase-3 (Homo sapiens); in experiment [13]; in experiment [14]). For the same compound, the compound was classed as inactive in [15]. Also, the AC50 in experiment [2] is 60.5 µM (active); in experiment [6] it was 50 µM (active); in experiment [9] it was 50 µM (active).
Turning to `O=C(O)[C@H](O)[C@@H](O)C(=O)O`, the compound was classed as inactive in [1], in experiment [2], in experiment [16], in experiment [3], in [4] and in experiment [5]. The result (in experiment [6]; in [17]; in experiment [7]; in experiment [9]; with BCL2L11 (gene 10018); in experiment [11]) was inactive. For the same compound, the compound was classed as inactive (in experiment [12]; with Caspase-3 (Homo sapiens); in experiment [15]).
As for `CCCCCOC(C)=O`, the result in experiment [1], in experiment [2], in experiment [3], in experiment [4], in experiment [5] and in [6] was inactive. For the same compound, the compound was called inactive (in experiment [17]; in experiment [7]; in experiment [9]; with BCL2L11 (gene 10018); in experiment [11]; in [12]). In addition, the call (in the experiment with Caspase-3 (Homo sapiens); in [13]; in [14]; in experiment [15]) was inactive.
For `CCCCCCCC1CCC(=O)O1` (stereo not drawn), the outcome in experiment [1], in experiment [3], in [4], in experiment [5], in [6] and in experiment [7] was inactive. The call (in [8]; in [9]; with BCL2L11 (gene 10018); in [11]; in [12]; with Caspase-3 (Homo sapiens)) was inactive. The result in experiment [15] was inactive.
